# Values joined by “and” are separate entries in the source; they are usually repeats but may differ in a detail not shown here. Equal entries are not always repeated. Results filed as inconclusive are left out. Some compounds were tested as several samples or in several runs, with calls that do not always agree. Active and inactive are the calls of the source. How the source made its calls: active means hit-call score of the fitted dose curve at least 0.9, where 1 is the maximum; inconclusive means response in the unintended direction; inactive means score below 0.9.
# How the values were obtained:
# [1] = ACEA_AR_agonist_AUC_viability: ACEA Biosciences xCELLigence Real-Time Cell Analysis on Androgen Receptor Agonism for Viability (AID 2283775);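 on AC50: viability read 80 hours after compound addition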
# In short: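 Real-time impedance tracking of 22Rv1 growth, readings every 5 min for 5 h then hourly; area-under-curve viability endpoint at 80 hours, relative to DMSO. Compounds at eight concentrations, 1:4 steps, top 100 uM, n = 2.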
# [2] = ACEA_AR_antagonist_AUC_viability: ACEA Biosciences xCELLigence Real-Time Cell Analysis on Androgen Receptor Antagonism for Viability (AID 2283776);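 further: hits lower the growth signal relative to DMSO meaning cytotoxicity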
# In short: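 22Rv1 human prostate cancer cells were seeded on electrode plates, monitored overnight, then exposed to eight 1:4 dilutions from 100 uM final. Impedance-based growth kinetics at 80 h gave an AUC viability endpoint normalized to DMSO.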
# [3] = tested on: zebrafish Androgen Receptor (AR), gene 100005148; assay: ATG_zfAR_XSP1: Attagene TRANS-FACTORIAL Multi-Species (XSP1) HepG2 Assay for zebrafish Androgen Receptor (AR) (AID 2283771)
# In short: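 HepG2 cells were transiently transfected with a zebrafish AR-GAL4 reporter system and partially stimulated with 3 nM 6-alpha-fluorotestosterone. Reporter mRNA was measured after 24 h dosing by RT-PCR with capillary electrophoresis, and gain-of-signal was fitted relative to DMSO.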
# [4] = biological target: zebrafish Estrogen Receptor (ESR1), esr1 (gene 259252) (UniProt P57717); assay: ATG_zfER1_XSP1: Attagene TRANS-FACTORIAL Multi-Species (XSP1) HepG2 Assay for zebrafish Estrogen Receptor (ESR1) (AID 2283772)
# Chain of zebrafish Estrogen Receptor (ESR1), esr1 (gene 259252) (P57717 whole entry, looked up, the tested form may be a part): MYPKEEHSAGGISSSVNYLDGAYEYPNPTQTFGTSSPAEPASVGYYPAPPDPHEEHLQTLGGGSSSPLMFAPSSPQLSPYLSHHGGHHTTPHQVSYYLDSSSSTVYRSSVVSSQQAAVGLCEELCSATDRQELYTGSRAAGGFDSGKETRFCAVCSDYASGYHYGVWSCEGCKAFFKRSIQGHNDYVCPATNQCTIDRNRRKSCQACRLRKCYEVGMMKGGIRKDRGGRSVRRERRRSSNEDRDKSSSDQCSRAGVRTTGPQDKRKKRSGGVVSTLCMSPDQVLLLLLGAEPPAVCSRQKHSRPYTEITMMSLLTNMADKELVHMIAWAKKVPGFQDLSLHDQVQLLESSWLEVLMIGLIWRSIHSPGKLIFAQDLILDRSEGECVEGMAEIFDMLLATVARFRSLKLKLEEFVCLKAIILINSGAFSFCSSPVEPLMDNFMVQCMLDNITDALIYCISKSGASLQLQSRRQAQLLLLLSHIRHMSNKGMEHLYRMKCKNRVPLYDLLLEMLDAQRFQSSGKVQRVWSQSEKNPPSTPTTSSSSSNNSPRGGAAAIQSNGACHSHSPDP
# In short: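 HepG2 cells were transiently transfected with multiplexed GAL4-UAS reporter units driven by chimeric NR-GAL4 proteins, dosed for 24 h with 3 nM 6-alpha-fluorotestosterone present, and reporter mRNA quantified by RT-PCR and capillary electrophoresis versus DMSO.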
# [5] = tested on: zebrafish Estrogen Receptor (ESR2B), gene 317733; assay: ATG_zfER2b_XSP1: Attagene TRANS-FACTORIAL Multi-Species (XSP1) HepG2 Assay for zebrafish Estrogen Receptor (ESR2B) (AID 2283773)
# In short: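 Gain-of-signal endpoint relative to DMSO: reporter transcript levels quantified by RT-PCR and capillary electrophoresis after 24 h compound exposure of HepG2 cells expressing a zebrafish ER2b-Gal4 chimera.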
# [6] = tested on: frog Estrogen Receptor (ESR2), gene 100174814; assay: ATG_frER2_XSP1: Attagene TRANS-FACTORIAL Multi-Species (XSP1) HepG2 Assay for frog Estrogen Receptor (ESR2) (AID 2283774)
# In short: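 Transactivation of an exogenous receptor-Gal4 fusion is tracked in transfected HepG2 cells via induced reporter transcript levels. After 24 h treatment, RT-PCR with capillary electrophoresis quantifies signal gain over DMSO.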
# [7] = tested on: frog Estrogen Receptor (ESR1), gene 398734; assay: ATG_frER1_XSP1: Attagene TRANS-FACTORIAL Multi-Species (XSP1) HepG2 Assay for frog Estrogen Receptor (ESR1) (AID 2283777)
# In short: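 Human hepatoma HepG2 cells carried transiently transfected multiplexed Gal4-driven reporters and were exposed to test chemicals for 24 hours. Transcripts were quantified by fluorescent RT-PCR with capillary electrophoresis, referenced to DMSO.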
# [8] = tested on: zebrafish Estrogen Receptor (ESR2A), gene 317734; assay: ATG_zfER2a_XSP1: Attagene TRANS-FACTORIAL Multi-Species (XSP1) HepG2 Assay for zebrafish Estrogen Receptor (ESR2A) (AID 2283778)
# Procedure: ATG_XSP1_multi-species_TRANS is a cell-based, multiplexed assay created by modifying the existing Attagene TRANS-FACTORIAL system to include a panel of nuclear receptors from some or all the following species: human (Homo sapiens), mouse (Mus musculus), frog (Xenopus laevis), zebrafish (Danio rerio), chicken (Gallus gallus), and turtle (Chrysemys picta). The […] format uses HepG2, a human liver cell line, with measurements taken at 24 hours after chemical dosing in a 24-well plate. Xsp1 included 3 nM 6-alpha-fluorotestosterone to partially stimulate the androgen receptor.ATG_zfER2a_XSP1 is one of 29 assay components measured or calculated from the ATG_XSP1_multi-species_TRANS assay. It is designed to make measurements of mRNA induction, a form of inducible reporter, as detected with fluorescence intensity signals by Reverse transcription polymerase chain reaction (RT-PCR) and Capillary electrophoresis technology.The assay endpoint ATG_zfER2a_XSP1 was analyzed in the positive analysis fitting direction relative to DMSO as the negative control and baseline of activity. Using a type of inducible reporter, measures of mRNA for gain-of-signal activity can be used to understand the reporter gene at the transcription factor-level as they relate to the gene ER. Furthermore, this assay endpoint can be referred to as a primary readout, because this assay has produced multiple assay endpoints where this one serves a reporter gene function. To generalize the intended target to other relatable targets, this assay endpoint is annotated to the nuclear receptor intended target family, where the subfamily is steroidal.
# Human liver HepG2 cells are transiently transfected with multiple reporter transcription units (MRTUs) in 6-well plates using FuGene 6 reagent (Roche; 3 ml FuGene/1 mg DNA). The MRTU constructs are regulated by a cis-regulating element (promoter). […] A major difference between the CIS and TRANS system is that in CIS activities of endogenous TFs are measured, whereas the TRANS assay evaluates changes in activities of exogenous, chimeric NR-Gal4 proteins. […] At the end of 24 hour incubation, total RNA was isolated using TriZol reagent (Invitrogen). The isolated RNA is then reverse-transcribed using oligo(dT) primer and Mo-MLV reverse transcriptase (Invitrogen) with DNAse I (Ambion) treatment for 30 min. The one-tenth of the produced cDNA was amplified by PCR using Taq DNA polymerase (Invitrogen) and two reporter sequence-specific primers. The PCR products were fluorescently labeled by primer extension with 6-arboxyfluorescein (6-FAM) 5'-labeled reporter sequence-specific primer (2 min at 95 C, 20 s at 68 C and 10 min at 72 C) and these products were digested with 5U of HpaI (New England Biolabs) for 2h at 37 C. The fragments were purified using Qiaquick PCR columns (Qiagen), analyzed on an ABI 3130xL genetic analyzer (Applied Biosystems) with peak positions identified by using a set of X-rhodamine (ROX)-labeled MapMarker1000 molecular weight standards (BioVentures). The raw capillary electrophoresis data was processed using Attagraph software (Attagene).
# [9] = biological target: chicken Estrogen Receptor (ESR1), ESR1 (gene 396099) (UniProt P06212); assay: ATG_chERa_XSP1: Attagene TRANS-FACTORIAL Multi-Species (XSP1) HepG2 Assay for chicken Estrogen Receptor (ESR1) (AID 2283779)
# Chain of chicken Estrogen Receptor (ESR1), ESR1 (gene 396099) (P06212 whole entry, looked up, the tested form may be a part): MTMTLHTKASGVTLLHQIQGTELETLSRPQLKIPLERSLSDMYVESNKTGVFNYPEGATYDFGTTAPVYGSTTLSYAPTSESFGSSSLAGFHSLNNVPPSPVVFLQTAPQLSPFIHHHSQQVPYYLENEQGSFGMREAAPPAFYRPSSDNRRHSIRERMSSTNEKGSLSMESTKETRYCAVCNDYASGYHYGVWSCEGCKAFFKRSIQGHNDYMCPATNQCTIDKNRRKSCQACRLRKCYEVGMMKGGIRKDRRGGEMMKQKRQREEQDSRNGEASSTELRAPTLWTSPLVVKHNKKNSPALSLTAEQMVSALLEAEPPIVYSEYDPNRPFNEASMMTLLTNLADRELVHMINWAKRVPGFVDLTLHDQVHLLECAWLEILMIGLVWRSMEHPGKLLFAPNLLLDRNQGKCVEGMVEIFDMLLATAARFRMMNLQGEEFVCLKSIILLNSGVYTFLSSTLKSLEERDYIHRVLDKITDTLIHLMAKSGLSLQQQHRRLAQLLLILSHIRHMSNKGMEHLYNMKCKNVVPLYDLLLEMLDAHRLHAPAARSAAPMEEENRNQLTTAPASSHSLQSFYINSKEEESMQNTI
# In short: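 Human liver HepG2, transient MRTU transfection (NR-Gal4 chimeras, GAL4-UAS reporters); 24 h compound exposure; 3 nM 6-alpha-fluorotestosterone in medium. Total RNA → RT-PCR → 6-FAM primer extension → HpaI → CE. Positive direction vs DMSO baseline.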
# [10] = tested on: frog Androgen Receptor (AR), gene 399456; assay: ATG_frAR_XSP1: Attagene TRANS-FACTORIAL Multi-Species (XSP1) HepG2 Assay for frog Androgen Receptor (AR) (AID 2283770)
smiles,measurement,setting,value
CN(C)c1nc(=O)n(C2CCCCC2)c(=O)n1C,outcome,[1],inactive
same,outcome,[2],inactive
CO/C=C(/C(=O)OC)c1ccccc1COc1cccc(C(F)(F)F)n1,AC50,[1],50 µM (active)
same,AC50,[2],50 µM (active)
CC(C)(c1ccccc1)c1ccc(O)cc1,outcome,[3],inactive
same,AC50,[4],1.67 µM (active)
same,AC50,[5],882 nM (active)
same,AC50,[6],525 nM (active)
same,AC50,[1],12.1 µM (active)
same,AC50,[2],13.3 µM (active)
same,AC50,[7],232 nM (active)
same,outcome,[8],inactive
same,AC50,[9],1980 nM (active)
Clc1ccc(C(c2ccccc2Cl)C(Cl)(Cl)Cl)cc1 (centres undefined),outcome,[3],inactive
same,AC50,[4],2.48 µM (active)
same,AC50,[5],752 nM (active)
same,AC50,[6],674 nM (active)
same,AC50,[1],8.75 µM (active)
same,AC50,[2],12.8 µM (active)
same,AC50,[7],389 nM (active)
same,AC50,[8],679 nM (active)
same,AC50,[9],291 nM (active)
C[C@]12CCC(=O)C=C1CC[C@@H]1[C@@H]2CC[C@@]2(C)[C@H]1CC[C@]2(C)O,AC50,[10],0.0038 µM (active)
same,AC50,[3],0.000293 µM (active)
same,AC50,[4],0.0396 µM (active)
same,AC50,[5],5.69 nM (active)
same,AC50,[6],17.3 nM (active)
same,AC50,[7],2.97 nM (active)
same,AC50,[8],2.72 nM (active)
same,AC50,[9],1.61 nM (active)
COc1ccc(O)c(C(C)(C)C)c1,AC50,[1],81.3 µM (active)
same,AC50,[2],71 µM (active)
CC(c1ccc(O)cc1)(c1ccc(O)cc1)c1ccc(O)cc1,AC50,[1],17.8 µM (active)
same,AC50,[2],14.6 µM (active)
Sc1ccccc1,outcome,[1],inactive
same,outcome,[2],inactive
C=CC(=O)NCNC(=O)C=C,outcome,[1],inactive
same,outcome,[2],inactive
Oc1ccc(C(c2ccc(O)cc2)(C(F)(F)F)C(F)(F)F)cc1,outcome,[3],inactive
same,AC50,[4],187 nM (active) and 272 nM (active)
same,AC50,[5],105 nM (active) and 81.1 nM (active)
same,AC50,[6],117 nM (active) and 78.3 nM (active)
same,AC50,[1],25.9 µM (active)
same,outcome,[2],inactive
same,outcome,[7],inactive
same,AC50,[8],26.3 nM (active) and 53.9 nM (active)
same,AC50,[9],7.8 µM (active) and 45.9 nM (active)
O=C(NC(=O)c1c(F)cccc1F)Nc1cc(Cl)c(OC(F)(F)C(F)F)c(Cl)c1,AC50,[1],50 µM (active)
same,AC50,[2],42.2 µM (active)
CCC(C)(c1ccc(O)cc1)c1ccc(O)cc1,AC50,[1],50 µM (active)
same,AC50,[2],42.4 µM (active)
CCCN(CCC)N=O,outcome,[1],inactive
same,outcome,[2],inactive
O=C(O)C(F)(F)C(F)(F)C(F)(F)C(F)(F)C(F)(F)C(F)(F)C(F)(F)C(F)(F)C(F)(F)F,AC50,[1],71.7 µM (active)
same,AC50,[2],67.3 µM (active)
CCCCCCCCCc1ccc(O)cc1,AC50,[1],22.9 µM (active)
same,AC50,[2],19.1 µM (active)
CC(C)C(=O)OCC(C)(C)C(OC(=O)C(C)C)C(C)C (centres undefined),AC50,[1],75 µM (active)
same,AC50,[2],90.1 µM (active)
ClC(Cl)=C(c1ccc(Cl)cc1)c1ccc(Cl)cc1,outcome,[3],inactive
same,outcome,[4],inactive
same,AC50,[5],5920 nM (active)
same,AC50,[6],3830 nM (active)
same,AC50,[1],29.6 µM (active)
same,AC50,[2],21.4 µM (active)
same,outcome,[7],inactive
same,AC50,[8],10000 nM (active)
same,outcome,[9],inactive
CCC(C)(CC)c1cc(NC(=O)c2c(OC)cccc2OC)on1,outcome,[1],inactive
same,outcome,[2],inactive
OCC(O)CO,outcome,[1],inactive
same,outcome,[2],inactive
CCNc1nc(NC(C)C)nc(SC)n1,outcome,[1],inactive
same,outcome,[2],inactive
CC(C)(O)C(=O)Nc1ccc([N+](=O)[O-])c(C(F)(F)F)c1,AC50,[5],15400 nM (active)
same,outcome,[6],inactive
same,AC50,[1],84 µM (active)
same,AC50,[2],10.9 µM (active)
same,outcome,[8],inactive
Cc1ccccc1CO[C@@H]1C[C@@]2(C(C)C)CC[C@]1(C)O2,AC50,[1],76.7 µM (active)
same,AC50,[2],63.6 µM (active)
C=CC(N)=O,outcome,[1],inactive
same,outcome,[2],inactive
CCC(C)c1cc([N+](=O)[O-])cc([N+](=O)[O-])c1O (centres undefined),AC50,[1],12.7 µM (active)
same,AC50,[2],12 µM (active)
CCCCCCCCCC[N+](C)(C)CCCCCCCCCC,AC50,[1],3.81 µM (active)
same,AC50,[2],6.84 µM (active)
CN(C)CCO,outcome,[1],inactive
same,outcome,[2],inactive
C[C@]12CCC(=O)C=C1CC[C@@H]1[C@@H]2CC[C@]2(C)C(=O)CC[C@@H]12,outcome,[3],inactive
same,AC50,[4],1.14 µM (active)
same,outcome,[4],inactive
same,AC50,[5],15.4 nM (active) and 14.6 nM (active)
same,AC50,[6],69 nM (active) and 15.3 nM (active)
same,AC50,[7],13 nM (active) and 15.4 nM (active)
same,AC50,[8],17.5 nM (active) and 13.2 nM (active)
same,AC50,[9],6.69 nM (active) and 4.53 nM (active)
Cc1cccc([N+](=O)[O-])c1,outcome,[1],inactive
same,outcome,[2],inactive
Cc1cccc(C)c1N,outcome,[1],inactive
c1cc2ccc3cccc4ccc(c1)c2c34,outcome,[1],inactive
same,AC50,[2],21.4 µM (active)
O=C(N[C@H]1CN2CCC1CC2)c1cc2ccoc2cn1,outcome,[1],inactive
same,outcome,[2],inactive

# — PubChem BioAssay (EPA / NIEHS)
